Type in all cases: functional
Assay [1] concerns Plasmodium falciparum. Briefly: GSK_TCMDC: Inhibition of Plasmodium falciparum 3D7 in whole red blood cells, using parasite LDH activity as an index of growth. Test compounds present at 2uM.
In assay [2] the test system is Plasmodium falciparum. Put plainly: GSK_TCMDC: Inhibition of Plasmodium falciparum Dd2 in whole red blood cells, using parasite LDH activity as an index of growth. Test compounds present at 2uM.
The next assay concerns HepG2. Briefly: GSK_TCMDC: Percent inhibition of human HepG2 cell line. Test compounds present at 10uM.

Regarding `Cc1nc(N)nc(N)c1-c1ccc2ccccc2c1`, the figures for the Inhibition with Plasmodium falciparum [1], in the assay on Plasmodium falciparum [2] and in the assay on HepG2 were 97%, 2% and 60%, respectively.
For the compound `N#Cc1cccc(-c2nc(NCc3cccc(C(F)(F)F)c3)nn2-c2cccc(C(F)(F)F)c2)c1`, the figures for the Inhibition with Plasmodium falciparum [1], with Plasmodium falciparum [2] and in the assay with HepG2 were 94%, 88% and 12%, respectively.
In the case of `N=C(N)NN=CC(=O)Nc1ccc(Br)cc1.O=S(=O)(O)O`, the Inhibition (usually the share of the control response that was lost under treatment) in the assay on Plasmodium falciparum [1] is given as 100%; with Plasmodium falciparum [2], 1%; in the assay with HepG2 it was 5%.
In the case of `O=C(/C=C/c1ccc(Cl)c(Cl)c1)NCCCCCN1CCCC(CNS(=O)(=O)c2cccc(C(F)(F)F)c2)C1` (stereo not given), the Inhibition is 92% with Plasmodium falciparum [1], 0% in the assay with Plasmodium falciparum [2] and 73% in the assay with HepG2.
For the compound `CCc1cn(C)c2c(N3CCCC3=O)cc(C(=O)N[C@@H](Cc3ccccc3)[C@H](O)CNC(C)(C)c3cccc(C(F)(F)F)c3)cc12`, the figures for the Inhibition with Plasmodium falciparum [1], with Plasmodium falciparum [2] and with HepG2 were 97%, 97% and 22%, respectively.
Consider `Cc1cccc2nc(-c3cccc(-c4cccc(CNCc5ccccc5)c4)c3)[nH]c12.O=C(O)C(F)(F)F`, for which the Inhibition in the assay with Plasmodium falciparum [1] stood at 100%; in the assay with Plasmodium falciparum [2], 56%; in the assay on HepG2, 3%.
As to `O=C(C=CC(=O)N1CCCCC1)NCc1ccccc1`, the values for the Inhibition with Plasmodium falciparum [1], in the assay with Plasmodium falciparum [2] and with HepG2 were 100%, 0% and 6%, respectively.
Turning to `CCOc1ccccc1CNc1nccc(NCc2ccccc2OC)n1`, the Inhibition in the assay on Plasmodium falciparum [1] amounted to 87%; in the assay with Plasmodium falciparum [2], 66%; in the assay on HepG2, 50%.
The like results for `CCOC(=O)[C@H](Cc1cc([N+](=O)[O-])c(Oc2ccc(OC)c(Cc3ccc(OC)c(C(C)C)c3)c2)c([N+](=O)[O-])c1)NC(=O)C(F)(F)F` were, in that order, 94%, 0% and 5%.
Take `COc1ccccc1CCN(C)CCN1CCC(NC(=O)c2ccc(-c3ccc(C(F)(F)F)cc3)cc2)CC1`: the values for the Inhibition in the assay with Plasmodium falciparum [1], with Plasmodium falciparum [2] and in the assay with HepG2 were 92%, 15% and 46%, respectively.

These data come from ChEMBL document CHEMBL1157539, “Thousands of chemical starting points for antimalarial lead identification” (Nature, 2010).
